This passage reports binding signal results from article PMC7862700, “An all-to-all approach to the identification of sequence-specific readers for epigenetic DNA modifications on cytosine”.

What all share (assay): DAPPL (digital affinity profiling via proximity ligation, sequencing); 10 mM Tris-HCl pH 7.5, 50 mM NaCl, 1 mM DTT, 4% glycerol, room temperature, 30 min; GST-TFs on glutathione beads, 16-mer random dsDNA library, 0.1% formaldehyde crosslink after washing; high values mean tight binding
One assay concerns the target T1, FLI1 (Homo sapiens, UniProt Q01543 1-452).
T1 sequence: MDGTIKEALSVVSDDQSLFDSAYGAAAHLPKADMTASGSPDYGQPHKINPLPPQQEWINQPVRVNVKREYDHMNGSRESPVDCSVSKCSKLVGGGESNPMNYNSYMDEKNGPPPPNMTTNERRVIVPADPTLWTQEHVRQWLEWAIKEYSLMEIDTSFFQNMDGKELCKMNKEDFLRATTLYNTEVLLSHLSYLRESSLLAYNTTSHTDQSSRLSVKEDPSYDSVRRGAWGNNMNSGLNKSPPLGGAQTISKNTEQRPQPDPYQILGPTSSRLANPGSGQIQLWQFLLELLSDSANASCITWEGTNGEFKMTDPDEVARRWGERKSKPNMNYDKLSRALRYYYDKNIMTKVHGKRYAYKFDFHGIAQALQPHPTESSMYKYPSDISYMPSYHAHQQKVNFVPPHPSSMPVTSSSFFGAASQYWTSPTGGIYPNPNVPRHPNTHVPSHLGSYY
Conditions: protein: recombinant; tags: N-terminal GST; dsDNA, one strand shown. The method in brief:
(§1)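 Binding signal is defined as a hexamer's read frequency for one factor over its frequency for the tag-only sample. To obtain reads, GST-fused human transcription factors were expressed in yeast, captured on glutathione beads, barcoded with DNA and pooled with that sample. Pools met 200 nmole of a 16-mer random double-stranded DNA library in Tris/NaCl/DTT/glycerol buffer for 30 min at room temperature before washing, 0.1% formaldehyde crosslinking, proximity ligation (BsaI/T4 ligase, 1 h, 37 °C), PCR and Illumina NextSeq500 sequencing.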

Another assay concerns the target T2, ELK1 (Homo sapiens, UniProt P19419 1-428).
T2 sequence: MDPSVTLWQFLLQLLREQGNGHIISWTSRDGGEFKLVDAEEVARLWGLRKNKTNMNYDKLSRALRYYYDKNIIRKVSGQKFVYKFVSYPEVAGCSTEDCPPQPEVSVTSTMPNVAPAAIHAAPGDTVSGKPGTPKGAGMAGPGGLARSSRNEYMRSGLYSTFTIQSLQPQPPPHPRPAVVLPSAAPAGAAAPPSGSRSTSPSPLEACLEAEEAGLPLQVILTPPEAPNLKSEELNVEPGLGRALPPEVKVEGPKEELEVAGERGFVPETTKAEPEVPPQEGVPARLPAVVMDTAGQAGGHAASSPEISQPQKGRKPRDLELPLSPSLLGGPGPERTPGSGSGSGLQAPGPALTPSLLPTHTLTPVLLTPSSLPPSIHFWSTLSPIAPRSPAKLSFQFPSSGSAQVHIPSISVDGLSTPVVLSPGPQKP
The note with it: protein: recombinant; tags: N-terminal GST; dsDNA, one strand shown. The gist of the method:
as §1

In the next assay the target is T3, GABPA (Homo sapiens, UniProt Q06546 1-454).
T3 sequence: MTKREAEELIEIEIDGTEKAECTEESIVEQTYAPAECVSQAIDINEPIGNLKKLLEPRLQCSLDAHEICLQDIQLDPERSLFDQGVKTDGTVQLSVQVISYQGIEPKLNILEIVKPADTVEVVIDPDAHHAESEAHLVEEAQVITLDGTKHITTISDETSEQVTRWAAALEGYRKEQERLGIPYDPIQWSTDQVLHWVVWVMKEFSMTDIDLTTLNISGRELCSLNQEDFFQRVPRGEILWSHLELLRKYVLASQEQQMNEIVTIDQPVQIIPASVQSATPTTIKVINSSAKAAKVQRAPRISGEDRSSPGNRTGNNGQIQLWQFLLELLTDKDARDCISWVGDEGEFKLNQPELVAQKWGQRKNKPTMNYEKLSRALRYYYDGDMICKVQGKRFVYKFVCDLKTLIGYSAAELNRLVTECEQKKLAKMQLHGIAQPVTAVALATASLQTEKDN
The note with it: protein: recombinant; tags: N-terminal GST; dsDNA, one strand shown. The gist of the method: as §1

In a further assay the target is T4, ERG (Homo sapiens, UniProt P11308 1-479).
T4 sequence: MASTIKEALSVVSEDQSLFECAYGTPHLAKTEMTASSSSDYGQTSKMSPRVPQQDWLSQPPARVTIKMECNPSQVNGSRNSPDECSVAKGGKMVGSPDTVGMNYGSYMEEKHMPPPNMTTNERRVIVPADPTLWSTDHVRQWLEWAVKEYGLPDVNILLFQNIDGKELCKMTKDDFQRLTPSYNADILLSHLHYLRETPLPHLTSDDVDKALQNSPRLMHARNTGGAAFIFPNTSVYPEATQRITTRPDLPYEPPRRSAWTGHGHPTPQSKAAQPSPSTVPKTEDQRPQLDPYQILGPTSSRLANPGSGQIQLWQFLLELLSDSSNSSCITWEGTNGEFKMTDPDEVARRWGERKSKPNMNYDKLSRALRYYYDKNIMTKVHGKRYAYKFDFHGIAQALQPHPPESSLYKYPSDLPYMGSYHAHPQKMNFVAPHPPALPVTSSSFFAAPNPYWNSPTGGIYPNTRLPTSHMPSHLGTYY
The note with it: protein: recombinant; tags: N-terminal GST; dsDNA, one strand shown. The gist of the method: as §1

In another assay the target is ELF1 (Homo sapiens, UniProt P32519 1-619). Conditions: protein: recombinant; tags: N-terminal GST; dsDNA, one strand shown. The gist of the method:
as §1

The next assay has as its target T5, EHF (Homo sapiens, UniProt Q9NZC4 1-300).
T5 sequence: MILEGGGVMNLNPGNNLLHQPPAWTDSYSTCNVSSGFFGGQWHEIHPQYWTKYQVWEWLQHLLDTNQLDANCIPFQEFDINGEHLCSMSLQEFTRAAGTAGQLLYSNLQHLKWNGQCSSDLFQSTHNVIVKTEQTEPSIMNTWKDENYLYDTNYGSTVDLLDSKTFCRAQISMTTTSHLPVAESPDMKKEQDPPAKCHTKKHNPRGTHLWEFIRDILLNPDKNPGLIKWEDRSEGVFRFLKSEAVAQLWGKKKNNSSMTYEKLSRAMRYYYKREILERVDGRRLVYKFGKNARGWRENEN
The note with it: protein: recombinant; tags: N-terminal GST; dsDNA, one strand shown. The method in brief: as §1

The next assay concerns the target SPI1 (Homo sapiens, UniProt P17947 1-270). The note with it: protein: recombinant; tags: N-terminal GST; dsDNA, one strand shown. The gist of the method: as §1
A further assay has as its target SPIB (Homo sapiens, UniProt Q01892 1-262). The note with it: protein: recombinant; tags: N-terminal GST; dsDNA, one strand shown. The gist of the method: as §1
The next assay deals with T6, ELK3 (Homo sapiens, UniProt P41970 1-407).
T6 sequence: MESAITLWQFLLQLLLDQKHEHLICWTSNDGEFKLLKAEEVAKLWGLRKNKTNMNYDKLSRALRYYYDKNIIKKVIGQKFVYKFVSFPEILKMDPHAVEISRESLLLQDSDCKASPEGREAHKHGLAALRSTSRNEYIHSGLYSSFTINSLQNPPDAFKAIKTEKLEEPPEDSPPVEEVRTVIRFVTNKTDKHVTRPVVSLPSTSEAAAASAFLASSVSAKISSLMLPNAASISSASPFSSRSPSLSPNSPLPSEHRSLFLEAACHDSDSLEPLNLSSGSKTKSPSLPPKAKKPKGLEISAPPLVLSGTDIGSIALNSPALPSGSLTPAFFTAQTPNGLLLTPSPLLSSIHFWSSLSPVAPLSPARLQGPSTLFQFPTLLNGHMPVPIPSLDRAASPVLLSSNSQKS
Conditions: protein: recombinant; tags: N-terminal GST; dsDNA, one strand shown. The gist of the method: as §1

The next assay deals with T7, FEV (Homo sapiens, UniProt Q99581 1-238).
T7 sequence: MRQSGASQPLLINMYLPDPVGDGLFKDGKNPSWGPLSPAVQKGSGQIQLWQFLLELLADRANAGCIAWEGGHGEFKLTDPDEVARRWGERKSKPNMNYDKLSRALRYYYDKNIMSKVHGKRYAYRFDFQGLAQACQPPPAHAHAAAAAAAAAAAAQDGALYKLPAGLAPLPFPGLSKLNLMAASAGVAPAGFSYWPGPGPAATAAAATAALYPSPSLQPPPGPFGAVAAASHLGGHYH
The note with it: protein: recombinant; tags: N-terminal GST; dsDNA, one strand shown. The gist of the method:
as §1

For a further assay, the target named is ETV5 (Homo sapiens, UniProt P41161 1-510). The note with it: protein: recombinant; tags: N-terminal GST; dsDNA, one strand shown. The gist of the method: as §1
A further assay addresses HSF1 (Homo sapiens, UniProt Q00613 1-529). The note with it: protein: recombinant; tags: N-terminal GST; chain copies: 3; dsDNA, one strand shown. The method in brief: as §1
For the next assay, the target named is ELF4 (Homo sapiens, UniProt Q99607 1-663). Conditions: protein: recombinant; tags: N-terminal GST; dsDNA, one strand shown. The gist of the method: as §1
Another assay deals with T8, ELK4 (Homo sapiens, UniProt P28324-2 1-405).
T8 sequence: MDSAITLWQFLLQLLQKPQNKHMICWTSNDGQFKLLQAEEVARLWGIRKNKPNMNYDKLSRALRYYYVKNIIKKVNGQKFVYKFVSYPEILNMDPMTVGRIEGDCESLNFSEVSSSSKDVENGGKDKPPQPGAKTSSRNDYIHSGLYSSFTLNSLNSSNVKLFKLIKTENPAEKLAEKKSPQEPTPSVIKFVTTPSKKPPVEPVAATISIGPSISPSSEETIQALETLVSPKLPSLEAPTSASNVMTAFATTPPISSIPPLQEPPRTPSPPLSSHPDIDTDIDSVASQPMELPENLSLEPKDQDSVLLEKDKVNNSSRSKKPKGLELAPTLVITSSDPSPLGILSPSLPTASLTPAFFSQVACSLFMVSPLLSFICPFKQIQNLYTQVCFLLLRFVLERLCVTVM
Conditions: protein: recombinant; tags: N-terminal GST; dsDNA, one strand shown. The gist of the method:
as §1

A further assay deals with T9, ETV2 (Homo sapiens, UniProt O00321 1-342).
T9 sequence: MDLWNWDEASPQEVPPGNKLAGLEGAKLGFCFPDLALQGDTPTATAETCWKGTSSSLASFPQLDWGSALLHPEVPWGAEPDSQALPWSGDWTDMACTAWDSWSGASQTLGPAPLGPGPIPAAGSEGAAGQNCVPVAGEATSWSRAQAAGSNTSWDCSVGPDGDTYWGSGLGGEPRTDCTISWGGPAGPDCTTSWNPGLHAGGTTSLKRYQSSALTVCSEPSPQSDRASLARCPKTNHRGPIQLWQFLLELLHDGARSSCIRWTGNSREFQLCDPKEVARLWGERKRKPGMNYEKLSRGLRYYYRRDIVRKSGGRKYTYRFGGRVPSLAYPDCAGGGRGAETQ
The note with it: protein: recombinant; tags: N-terminal GST; dsDNA, one strand shown. The method in brief:
as §1

The next assay concerns the target T10, ELF3 (Homo sapiens, UniProt P78545 1-371).
T10 sequence: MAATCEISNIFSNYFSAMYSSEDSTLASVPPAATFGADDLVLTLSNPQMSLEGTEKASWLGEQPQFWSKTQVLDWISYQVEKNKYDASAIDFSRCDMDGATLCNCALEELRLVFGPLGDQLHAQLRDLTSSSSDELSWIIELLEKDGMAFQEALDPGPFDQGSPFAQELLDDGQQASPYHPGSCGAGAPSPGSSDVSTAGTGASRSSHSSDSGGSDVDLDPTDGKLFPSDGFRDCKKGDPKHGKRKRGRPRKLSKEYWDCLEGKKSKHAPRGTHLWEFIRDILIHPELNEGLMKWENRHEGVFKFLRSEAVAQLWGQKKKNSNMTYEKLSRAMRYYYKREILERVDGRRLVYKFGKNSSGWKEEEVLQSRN
Conditions: protein: recombinant; tags: N-terminal GST; dsDNA, one strand shown. The method in brief:
as §1

The target of the next assay is CRX (Homo sapiens, UniProt O43186 1-299). The note with it: protein: recombinant; tags: N-terminal GST; dsDNA, one strand shown. The method in brief:
as §1

A further assay concerns the target ETV1 (Homo sapiens, UniProt P50549 1-477). Conditions: protein: recombinant; tags: N-terminal GST; dsDNA, one strand shown. The method in brief:
as §1

Sequence of HSF1 (Q00613 whole entry): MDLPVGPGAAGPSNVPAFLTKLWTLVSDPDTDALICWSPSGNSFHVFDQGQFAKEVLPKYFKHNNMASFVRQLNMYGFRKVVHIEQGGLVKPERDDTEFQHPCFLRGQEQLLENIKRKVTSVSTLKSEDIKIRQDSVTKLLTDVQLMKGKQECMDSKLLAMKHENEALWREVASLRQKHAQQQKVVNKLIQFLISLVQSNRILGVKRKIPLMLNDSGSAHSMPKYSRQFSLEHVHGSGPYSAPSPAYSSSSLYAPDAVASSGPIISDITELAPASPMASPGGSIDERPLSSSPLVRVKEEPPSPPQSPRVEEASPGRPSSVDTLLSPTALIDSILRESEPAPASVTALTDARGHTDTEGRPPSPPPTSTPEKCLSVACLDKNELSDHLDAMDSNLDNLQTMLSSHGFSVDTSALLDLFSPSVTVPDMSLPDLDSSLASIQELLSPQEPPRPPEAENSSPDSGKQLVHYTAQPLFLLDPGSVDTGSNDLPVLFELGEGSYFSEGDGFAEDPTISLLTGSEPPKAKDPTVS
Sequence of ELF4 (Q99607 whole entry): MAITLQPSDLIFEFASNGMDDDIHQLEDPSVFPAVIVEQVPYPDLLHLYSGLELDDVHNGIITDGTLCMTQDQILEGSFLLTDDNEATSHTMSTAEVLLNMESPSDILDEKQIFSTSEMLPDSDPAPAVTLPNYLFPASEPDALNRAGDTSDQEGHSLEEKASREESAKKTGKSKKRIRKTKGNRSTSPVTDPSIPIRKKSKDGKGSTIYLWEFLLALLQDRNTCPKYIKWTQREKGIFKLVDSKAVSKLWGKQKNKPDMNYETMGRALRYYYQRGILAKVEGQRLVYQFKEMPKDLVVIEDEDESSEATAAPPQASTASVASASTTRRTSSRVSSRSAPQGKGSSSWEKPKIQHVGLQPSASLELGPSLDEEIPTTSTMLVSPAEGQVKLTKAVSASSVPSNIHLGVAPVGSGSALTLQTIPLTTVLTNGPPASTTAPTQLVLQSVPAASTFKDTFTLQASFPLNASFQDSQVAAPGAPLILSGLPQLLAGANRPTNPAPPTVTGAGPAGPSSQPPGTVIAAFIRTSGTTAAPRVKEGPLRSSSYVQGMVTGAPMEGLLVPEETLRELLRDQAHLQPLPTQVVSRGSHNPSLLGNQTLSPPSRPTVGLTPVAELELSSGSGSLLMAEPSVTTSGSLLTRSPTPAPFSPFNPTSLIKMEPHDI
Sequence of CRX (O43186 whole entry): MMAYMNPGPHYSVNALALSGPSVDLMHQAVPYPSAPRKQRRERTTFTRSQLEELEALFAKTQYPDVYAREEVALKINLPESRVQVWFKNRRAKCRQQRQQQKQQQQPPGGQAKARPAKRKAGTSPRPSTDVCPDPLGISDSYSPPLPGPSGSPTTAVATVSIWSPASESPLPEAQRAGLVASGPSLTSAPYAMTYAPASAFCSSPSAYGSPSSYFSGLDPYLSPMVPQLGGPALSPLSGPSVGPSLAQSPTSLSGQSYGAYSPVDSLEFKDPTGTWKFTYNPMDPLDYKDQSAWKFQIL
Sequence of ETV1 (P50549 whole entry): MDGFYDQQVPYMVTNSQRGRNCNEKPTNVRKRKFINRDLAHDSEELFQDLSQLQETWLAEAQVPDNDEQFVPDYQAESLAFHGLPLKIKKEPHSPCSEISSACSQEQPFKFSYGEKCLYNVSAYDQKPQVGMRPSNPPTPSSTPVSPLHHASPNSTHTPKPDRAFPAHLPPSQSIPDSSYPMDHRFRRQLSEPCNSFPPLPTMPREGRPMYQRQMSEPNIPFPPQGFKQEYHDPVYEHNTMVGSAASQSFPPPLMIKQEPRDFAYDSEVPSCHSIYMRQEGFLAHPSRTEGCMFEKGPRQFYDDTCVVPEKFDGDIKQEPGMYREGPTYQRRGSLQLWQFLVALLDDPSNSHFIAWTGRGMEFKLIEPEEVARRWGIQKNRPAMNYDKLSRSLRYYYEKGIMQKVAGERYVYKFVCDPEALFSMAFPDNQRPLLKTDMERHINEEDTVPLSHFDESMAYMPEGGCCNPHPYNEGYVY
Sequence of ETV5 (P41161 whole entry): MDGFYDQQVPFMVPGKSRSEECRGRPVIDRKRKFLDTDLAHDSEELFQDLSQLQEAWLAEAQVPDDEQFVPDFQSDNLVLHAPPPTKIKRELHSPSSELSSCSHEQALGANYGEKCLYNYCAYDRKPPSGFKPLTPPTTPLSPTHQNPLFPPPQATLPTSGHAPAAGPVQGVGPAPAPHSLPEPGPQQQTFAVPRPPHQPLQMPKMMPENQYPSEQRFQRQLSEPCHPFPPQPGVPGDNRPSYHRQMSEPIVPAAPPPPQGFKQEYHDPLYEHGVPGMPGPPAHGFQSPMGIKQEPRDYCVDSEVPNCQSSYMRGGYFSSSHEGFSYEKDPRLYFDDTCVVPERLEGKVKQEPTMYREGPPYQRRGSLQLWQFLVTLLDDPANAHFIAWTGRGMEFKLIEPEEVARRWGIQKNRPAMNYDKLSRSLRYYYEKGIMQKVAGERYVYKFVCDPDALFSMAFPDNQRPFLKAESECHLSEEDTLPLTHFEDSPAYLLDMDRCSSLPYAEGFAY
Sequence of SPIB (Q01892 whole entry): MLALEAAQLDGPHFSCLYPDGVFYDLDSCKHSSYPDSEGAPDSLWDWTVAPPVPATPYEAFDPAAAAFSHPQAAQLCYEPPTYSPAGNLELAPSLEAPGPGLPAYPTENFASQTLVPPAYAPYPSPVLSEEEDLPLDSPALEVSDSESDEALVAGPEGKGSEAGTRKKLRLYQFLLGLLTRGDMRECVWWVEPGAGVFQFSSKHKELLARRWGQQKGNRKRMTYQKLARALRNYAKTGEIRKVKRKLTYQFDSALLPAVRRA
Sequence of ELF1 (P32519 whole entry): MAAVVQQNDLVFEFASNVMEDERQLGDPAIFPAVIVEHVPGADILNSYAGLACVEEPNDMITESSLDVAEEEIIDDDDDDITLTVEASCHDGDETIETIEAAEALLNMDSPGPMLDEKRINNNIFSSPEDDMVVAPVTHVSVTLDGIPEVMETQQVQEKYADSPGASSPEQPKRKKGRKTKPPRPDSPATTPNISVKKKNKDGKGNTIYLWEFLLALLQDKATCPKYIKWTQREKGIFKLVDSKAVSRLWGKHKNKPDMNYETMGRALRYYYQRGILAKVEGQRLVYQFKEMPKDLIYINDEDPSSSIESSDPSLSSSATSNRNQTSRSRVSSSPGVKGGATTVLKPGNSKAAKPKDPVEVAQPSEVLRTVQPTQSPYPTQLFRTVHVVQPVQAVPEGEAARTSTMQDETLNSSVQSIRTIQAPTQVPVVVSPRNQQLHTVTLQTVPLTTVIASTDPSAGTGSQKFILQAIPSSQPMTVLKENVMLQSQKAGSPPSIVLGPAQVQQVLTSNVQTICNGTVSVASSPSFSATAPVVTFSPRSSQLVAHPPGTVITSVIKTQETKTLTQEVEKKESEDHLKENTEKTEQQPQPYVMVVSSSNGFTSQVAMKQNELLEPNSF

Take TGACTA: the binding signal is 1.14 fold enrichment (6-mer frequency, TF over GST control) with FLI1; 1.08 fold enrichment (6-mer frequency, TF over GST control) with ELK1; 1.08 fold enrichment (6-mer frequency, TF over GST control) with GABPA; 1.03 fold enrichment (6-mer frequency, TF over GST control) with ERG; 1.09 fold enrichment (6-mer frequency, TF over GST control) in the assay with ELF1; 1.11 fold enrichment (6-mer frequency, TF over GST control) in the assay with EHF. The binding signal with SPI1 was 1.14 fold enrichment (6-mer frequency, TF over GST control); with SPIB, 1.17 fold enrichment (6-mer frequency, TF over GST control); with ELK3 it was 1.14 fold enrichment (6-mer frequency, TF over GST control); with FEV, 1.01 fold enrichment (6-mer frequency, TF over GST control); in the assay with ETV5, 1.04 fold enrichment (6-mer frequency, TF over GST control); with HSF1, 1.04 fold enrichment (6-mer frequency, TF over GST control). The binding signal is 1.09 fold enrichment (6-mer frequency, TF over GST control) in the assay with ELF4; 1.06 fold enrichment (6-mer frequency, TF over GST control) with ELK4; 1.17 fold enrichment (6-mer frequency, TF over GST control) with ETV2; 1.08 fold enrichment (6-mer frequency, TF over GST control) in the assay with ELF3; 1.17 fold enrichment (6-mer frequency, TF over GST control) with CRX; 1.15 fold enrichment (6-mer frequency, TF over GST control) in the assay with ETV1.
